According to PubChem BioAssay (NCATS):
Inconclusive results are not listed. Values without a mark were called inactive. Calls of active or inactive are those of the source. Calls come from the whole dose curve; as a rule, active = well fitted inhibition curve with a large enough effect in the repeat runs; inconclusive = weak or mixed curves; inactive = flat fitted curve, though single readings scatter.

Target: Cytochrome P450 2D6 (Homo sapiens) (UniProt P10635)
Test: Cytochrome P450 family 2 subfamily D member 6 (CYP2D6) small molecule antagonists: luciferase biochemical (cell-free) qHTS assay (AID 1645840); note: nearly all actives have a fitted effect of over 55% in size
Conditions: P450-Glo CYP2D6 enzyme, luciferin luminescence, 1 h; series mostly up to 57.4 µM; activity change, negative = inhibition: at the top concentration
Outline: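 P450-Glo luminescent screen: recombinant CYP2D6 enzyme–proluciferin substrate mix preincubated with compound 10 min at room temperature, then NADPH regeneration added for 1 h at room temperature. Detection reagent added for 20 min; luciferin light read as relative luminescence units.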
% is set by controls: 0 for no effect and ±100 for the full control effect; potency is the fitted concentration of half-maximal effect.

Sequence of Cytochrome P450 2D6 (Homo sapiens) (P10635 whole entry, looked up): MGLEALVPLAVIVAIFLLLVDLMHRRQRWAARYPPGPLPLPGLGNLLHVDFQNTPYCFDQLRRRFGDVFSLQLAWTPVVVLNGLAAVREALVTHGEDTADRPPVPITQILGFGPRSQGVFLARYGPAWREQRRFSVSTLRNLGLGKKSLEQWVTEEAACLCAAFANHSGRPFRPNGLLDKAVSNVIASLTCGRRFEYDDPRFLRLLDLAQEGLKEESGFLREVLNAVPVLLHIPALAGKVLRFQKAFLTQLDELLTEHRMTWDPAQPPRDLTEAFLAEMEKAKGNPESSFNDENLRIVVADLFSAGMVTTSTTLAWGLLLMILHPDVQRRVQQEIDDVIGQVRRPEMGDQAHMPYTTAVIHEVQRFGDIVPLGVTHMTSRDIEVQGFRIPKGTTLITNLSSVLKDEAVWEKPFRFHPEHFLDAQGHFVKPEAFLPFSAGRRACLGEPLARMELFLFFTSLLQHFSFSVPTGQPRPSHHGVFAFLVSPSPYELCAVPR

SMILES	Potency	activity change, negative = inhibition [%]
NC(=O)C1(N2CCCCC2)CCN(CCCN2c3ccccc3CCc3ccc(Cl)cc32)CC1	2450 nM (active)	–
Cc1ccc2ccc(Cl)cc2n1	–	-1.71
Cc1cc2nc3ccc(=[N+](C)C)cc-3sc2cc1N	431 nM (active)	–
CC(C)C(=O)OCc1cccc(OC(=O)[C@@H]2N3C(=O)[C@@H](NC(=O)Cc4ccccc4)[C@H]3SC2(C)C)c1	–	-0.986
CC(=O)O[C@H]1CC[C@@]2(C)C(=CC[C@@H]3[C@@H]2CC[C@]2(C)C(C(C)=O)=CC[C@@H]32)C1	–	1.11
Cc1coc2ccccc2c1=O	–	-21.1
CN1CC[C@H](c2c(O)cc(O)c3c(=O)cc(-c4ccccc4Cl)oc23)[C@H](O)C1	12300 nM (active)	–
CC(C)=CCC/C(C)=C/CC/C(C)=C/CCC(=O)OC/C=C(\C)CCC=C(C)C	–	-2.2
Cc1nc(N)nc(N)c1-c1ccc(Cl)c(Cl)c1	871 nM (active)	–
CCCCCCCCCCCC[N+](C)(C)Cc1ccccc1	195 nM (active)	–
C/C(=N\O)[C@@H](C)NCC(C)(C)CN[C@H](C)/C(C)=N/O	–	-15.6
CN1C(CSCC(F)(F)F)Nc2cc(Cl)c(S(N)(=O)=O)cc2S1(=O)=O (stereo not drawn)	–	-10.2
CCCOc1ccc2c(c1)CC[C@@H]1[C@@H]2CC[C@]2(C)C(OC)CC[C@@H]12 (stereo partly drawn)	15500 nM (active)	–
Cc1cccc(C)c1NC(=O)c1ccc(N)cc1	–	-2.36
Cc1cnc(NS(=O)(=O)c2ccc(N)cc2)nc1	–	-2.23
O=P(O)(O)OCC(O)CO (stereo not drawn)	–	7.59
CCOC(=O)C(O)c1ccccc1 (stereo not drawn)	–	9.78
CC(=O)c1cc2ccccc2s1	–	2.31
